Measured values published in PubChem BioAssay AID1159580 (chemical genetic matrix, 2015).
Screen size: about 5,500 compounds; about 2,000 (36%) were called active. Inconclusive results (about 18%) are left out. No stated cut-off is given here; in the data, active means normalized growth mostly below about 0.91 (no sharp cut-off); inconclusive means no clear call, values can overlap the other calls; inactive means mostly above about 0.92. The list shows a part of the results.

Assay: chemical genetic growth profiling, strain panel (AID 1159580);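 further: tested at 20 µM; growth read once vehicle control cultures reached saturation at 30 °C; 1 = growth at the plate median or of vehicle wells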
Details: growth OD

Measured: normalized growth

CC(=O)C1=C(O)C2C3c4c[nH]c5cccc(c45)CC3C(C)(C)N2C1=O (stereo unspecified)
inactive: S. cerevisiae deletion strains, locus YAL013W, strain DEP1, stronger effect = lower value 0.994 | S. cerevisiae deletion strains, locus YBR021W, strain FUR4, stronger effect = lower value 0.983 | S. cerevisiae deletion strains, locus YBR229C, strain ROT2, stronger effect = lower value 0.997 | S. cerevisiae deletion strains, locus YCL029C, strain bik1, stronger effect = lower value 1 | S. cerevisiae deletion strains, locus YDL035C, strain GPR1, stronger effect = lower value 1.01 | S. cerevisiae deletion strains, locus YDL074C, strain BRE1, stronger effect = lower value 1.01 | S. cerevisiae deletion strains, locus YDL101C, strain DUN1, stronger effect = lower value 1.01 | S. cerevisiae deletion strains, locus YDL134C, strain PPH21, stronger effect = lower value 1 | S. cerevisiae deletion strains, locus YDL185W, strain tfp1, stronger effect = lower value 0.995 | S. cerevisiae deletion strains, locus YDL192W, strain arf1, stronger effect = lower value 1 | S. cerevisiae deletion strains, locus YDR101C, strain arx1, stronger effect = lower value 0.995 | S. cerevisiae deletion strains, locus YDR150W, strain NUM1, stronger effect = lower value 1.01 | S. cerevisiae deletion strains, locus YDR162C, strain NBP2, stronger effect = lower value 0.993 | S. cerevisiae deletion strains, locus YDR318W, strain mcm21, stronger effect = lower value 1.01 | S. cerevisiae deletion strains, locus YDR388W, stronger effect = lower value 1 | S. cerevisiae deletion strains, locus YDR502C, strain sam2, stronger effect = lower value 1.01 | S. cerevisiae deletion strains, locus YEL061C, strain CIN8, stronger effect = lower value 0.989 | S. cerevisiae deletion strains, locus YER110C, stronger effect = lower value 1.01 | S. cerevisiae deletion strains, locus YER155C, strain BEM2, stronger effect = lower value 1 | S. cerevisiae deletion strains, locus YER167W, strain BCK2, stronger effect = lower value 1.01 | S. cerevisiae deletion strains, locus YGL078C, strain dbp3, stronger effect = lower value 1 | S. cerevisiae deletion strains, locus YGL086W, strain mad1, stronger effect = lower value 1.01 | S. cerevisiae deletion strains, locus YGL248W, strain PDE1, stronger effect = lower value 0.997 | S. cerevisiae deletion strains, locus YGR078C, strain PAC10, stronger effect = lower value 0.975 | S. cerevisiae deletion strains, locus YGR135W, strain pre9, stronger effect = lower value 0.993 | S. cerevisiae deletion strains, locus YGR229C, strain SMI1, stronger effect = lower value 0.971 | S. cerevisiae deletion strains, locus YGR252W, strain gcn5, stronger effect = lower value 1.04 | S. cerevisiae deletion strains, locus YHR030C, strain SLT2, stronger effect = lower value 1.01 | S. cerevisiae deletion strains, locus YHR079C, strain IRE1 (second series), stronger effect = lower value 1.02 | S. cerevisiae deletion strains, locus YHR094C, strain hxt1, stronger effect = lower value 1 | S. cerevisiae deletion strains, locus YHR129C, strain ARP1, stronger effect = lower value 1 | S. cerevisiae deletion strains, locus YHR200W, strain rpn10, stronger effect = lower value 1.01 | S. cerevisiae deletion strains, locus YIL066C, strain RNR3, stronger effect = lower value 1.04 | S. cerevisiae deletion strains, locus YIL073C, strain SPO22, stronger effect = lower value 1.07 | S. cerevisiae deletion strains, locus YIL125W, strain kgd1, stronger effect = lower value 1 | S. cerevisiae deletion strains, locus YIR030C, strain dcg1, stronger effect = lower value 1 | S. cerevisiae deletion strains, locus YJL095W, strain BCK1, stronger effect = lower value 1 | S. cerevisiae deletion strains, locus YJL134W, strain LCB3, stronger effect = lower value 1.01 | S. cerevisiae deletion strains, locus YJL168C, strain set2, stronger effect = lower value 1.01 | S. cerevisiae deletion strains, locus YJL187C, strain SWE1 (second series), stronger effect = lower value 1.01 | S. cerevisiae deletion strains, locus YJR043C, strain POL32, stronger effect = lower value 1.01 | S. cerevisiae deletion strains, locus YJR075W, strain HOC1, stronger effect = lower value 1 | S. cerevisiae deletion strains, locus YKL009W, strain mrt4, stronger effect = lower value 1.03 | S. cerevisiae deletion strains, locus YKL068W, stronger effect = lower value 1 | S. cerevisiae deletion strains, locus YKL085W, strain MDH1 (second series), stronger effect = lower value 0.994 | S. cerevisiae deletion strains, locus YKL085W, strain MDH1, stronger effect = lower value 0.994 | S. cerevisiae deletion strains, locus YKL190W, strain CNB1, stronger effect = lower value 0.99 | S. cerevisiae deletion strains, locus YKR001C, strain vps1, stronger effect = lower value 1 | S. cerevisiae deletion strains, locus YLR039C, strain RIC1, stronger effect = lower value 0.979 | S. cerevisiae deletion strains, locus YLR058C, strain SHM2, stronger effect = lower value 1 | S. cerevisiae deletion strains, locus YLR102C, strain apc9, stronger effect = lower value 1.01 | S. cerevisiae deletion strains, locus YLR262C, strain YPT6, stronger effect = lower value 0.97 | S. cerevisiae deletion strains, locus YLR268W, strain sec22, stronger effect = lower value 0.995 | S. cerevisiae deletion strains, locus YLR330W, strain CHS5, stronger effect = lower value 0.992 | S. cerevisiae deletion strains, locus YLR342W, strain FKS1 (second series), stronger effect = lower value 1.02 | S. cerevisiae deletion strains, locus YLR371W, strain rom2, stronger effect = lower value 1.01 | S. cerevisiae deletion strains, locus YLR418C, strain cdc73, stronger effect = lower value 0.99 | S. cerevisiae deletion strains, locus YML016C, strain PPZ1, stronger effect = lower value 1 | S. cerevisiae deletion strains, locus YML032C, strain rad52, stronger effect = lower value 1.01 | S. cerevisiae deletion strains, locus YML124C, strain tub3, stronger effect = lower value 1 | S. cerevisiae deletion strains, locus YMR078C, strain ctf18, stronger effect = lower value 1 | S. cerevisiae deletion strains, locus YMR223W, strain ubp8, stronger effect = lower value 1.03 | S. cerevisiae deletion strains, locus YMR263W, strain SAP30, stronger effect = lower value 1.01 | S. cerevisiae deletion strains, locus YMR307W, strain GAS1, stronger effect = lower value 1.08 | S. cerevisiae deletion strains, locus YNL067W, strain RPL9B, stronger effect = lower value 1 | S. cerevisiae deletion strains, locus YNL128W, strain TEP1, stronger effect = lower value 0.998 | S. cerevisiae deletion strains, locus YNL153C, strain GIM3, stronger effect = lower value 0.999 | S. cerevisiae deletion strains, locus YNL233W, strain BNI4, stronger effect = lower value 1.01 | S. cerevisiae deletion strains, locus YNL250W, strain rad50, stronger effect = lower value 1.01 | S. cerevisiae deletion strains, locus YNL271C, strain bni1, stronger effect = lower value 1.01 | S. cerevisiae deletion strains, locus YNL298W, strain CLA4, stronger effect = lower value 0.998 | S. cerevisiae deletion strains, locus YNL307C, strain MCK1, stronger effect = lower value 1.02 | S. cerevisiae deletion strains, locus YNL322C, strain KRE1, stronger effect = lower value 1 | S. cerevisiae deletion strains, locus YNR052C, strain pop2, stronger effect = lower value 1.01 | S. cerevisiae deletion strains, locus YOL006C, strain TOP1, stronger effect = lower value 1.06 | S. cerevisiae deletion strains, locus YOL012C, strain htz1 0.841 | S. cerevisiae deletion strains, locus YOL147C, strain pex11, stronger effect = lower value 1.01 | S. cerevisiae deletion strains, locus YOR061W, strain CKA2, stronger effect = lower value 1 | S. cerevisiae deletion strains, locus YOR069W, strain VPS5, stronger effect = lower value 0.993 | S. cerevisiae deletion strains, locus YOR136W, strain idh2, stronger effect = lower value 1.01 | S. cerevisiae deletion strains, locus YOR144C, strain elg1, stronger effect = lower value 1 | S. cerevisiae deletion strains, locus YOR184W, strain ser1, stronger effect = lower value 1.03 | S. cerevisiae deletion strains, locus YOR316C, strain cot1, stronger effect = lower value 1 | S. cerevisiae deletion strains, locus YPL055C, strain LGE1, stronger effect = lower value 0.976 | S. cerevisiae deletion strains, locus YPL241C, strain CIN2, stronger effect = lower value 1.05 | S. cerevisiae deletion strains, locus YPR119W, strain clb2, stronger effect = lower value 1 | S. cerevisiae deletion strains, locus YPR141C, strain kar3, stronger effect = lower value 1 | S. cerevisiae deletion strains, locus YPR163C, strain tif3, stronger effect = lower value 1 | S. cerevisiae deletion strains, locus YPR167C, strain met16, stronger effect = lower value 1.01 | S. cerevisiae deletion strains, strain wtn01, stronger effect = lower value 0.995 | S. cerevisiae strains, strain wild type, stronger effect = lower value 0.971
